# The full list was thinned out, with the strongest signals kept by preference.
# Experiments:
# Test in all cases: glycan array binding signal (z-score within array); higher = stronger binding
# Conditions in all cases: glycan notation: IUPAC condensed, linker removed
# [1] = target: Fuc(a1-2)Gal(b1-3)GalNAc(a1-3)[Fuc(a1-2)]Gal(b1-4)GlcNAc
# Summary of the method: (§1)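 The Consortium for Functional Glycomics database supplied 3228 glycan arrays, of which those lacking an available protein sequence were dropped. The binding signal, a within-array Z-score, was averaged across arrays of the same protein sequence and across linkers. Negative scores can be read as non-binding.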
# [2] = target: Fuc(a1-2)Gal(b1-3)GlcNAc(b1-3)[Gal(b1-4)GlcNAc(b1-6)]Gal(b1-4)Glc
# Summary of the method: as §1
# [3] = target: Fuc(a1-2)Gal(b1-4)GlcNAc(b1-2)[Fuc(a1-2)Gal(b1-4)GlcNAc(b1-4)]Man(a1-3)[Fuc(a1-2)Gal(b1-4)GlcNAc(b1-2)Man(a1-6)]Man(b1-4)GlcNAc(b1-4)GlcNAc
# Summary of the method: as §1
# [4] = target: Fuc(a1-2)Gal(b1-4)GlcNAc(b1-3)GalNAc
# Summary of the method: as §1
# [5] = target: Fuc(a1-2)Gal(b1-4)[Fuc(a1-3)]GlcNAc(b1-3)GalNAc
# Summary of the method: as §1
# [6] = target: Fuc(a1-2)[GalNAc(a1-3)]Gal
# Summary of the method: as §1
# [7] = target: Fuc(a1-2)[GalNAc(a1-3)]Gal(b1-3)GlcNAc
# Summary of the method: as §1
# [8] = target: Fuc(a1-2)[GalNAc(a1-3)]Gal(b1-3)GlcNAc(b1-6)GalNAc
# Summary of the method: as §1
# [9] = target: Fuc(a1-2)[GalNAc(a1-3)]Gal(b1-4)GlcNAc
# Summary of the method: as §1
# [10] = target: Fuc(a1-3)[Gal3S(b1-4)]GlcNAc
# Summary of the method: as §1
# [11] = target: Gal(a1-3)Gal(b1-4)GlcNAc(b1-3)GalNAc
# Summary of the method: as §1
# [12] = target: Gal(b1-3)GlcNAc(b1-3)Gal(b1-4)Glc
# Summary of the method: as §1
# [13] = target: Gal(b1-4)GlcNAc(b1-2)Man
# Summary of the method: as §1
# [14] = target: Gal(b1-4)GlcNAc(b1-3)Gal(b1-3)GlcNAc
# Summary of the method: as §1
# [15] = target: Gal(b1-4)GlcNAc(b1-3)Gal(b1-4)GlcNAc(b1-3)Gal(b1-4)GlcNAc(b1-2)Man(a1-3)[Gal(b1-4)GlcNAc(b1-3)Gal(b1-4)GlcNAc(b1-3)Gal(b1-4)GlcNAc(b1-2)Man(a1-6)]Man(b1-4)GlcNAc(b1-4)[Fuc(a1-6)]GlcNAc
# Summary of the method: as §1
# [16] = target: Gal(b1-4)GlcNAc(b1-3)Gal(b1-4)GlcNAc(b1-3)Gal(b1-4)GlcNAc(b1-3)Gal(b1-4)GlcNAc(b1-3)Gal(b1-4)GlcNAc(b1-2)Man(a1-3)[Gal(b1-4)GlcNAc(b1-3)Gal(b1-4)GlcNAc(b1-3)Gal(b1-4)GlcNAc(b1-3)Gal(b1-4)GlcNAc(b1-3)Gal(b1-4)GlcNAc(b1-2)Man(a1-6)]Man(b1-4)GlcNAc(b1-4)[Fuc(a1-6)]GlcNAc
# Summary of the method: as §1
# [17] = target: Gal(b1-4)GlcNAc(b1-3)Gal(b1-4)GlcNAc(b1-3)Gal(b1-4)GlcNAc(b1-3)Gal(b1-4)GlcNAc(b1-3)Gal(b1-4)GlcNAc(b1-2)[Gal(b1-4)GlcNAc(b1-3)Gal(b1-4)GlcNAc(b1-3)Gal(b1-4)GlcNAc(b1-3)Gal(b1-4)GlcNAc(b1-3)Gal(b1-4)GlcNAc(b1-6)]Man(a1-6)[Gal(b1-4)GlcNAc(b1-3)Gal(b1-4)GlcNAc(b1-3)Gal(b1-4)GlcNAc(b1-3)Gal(b1-4)GlcNAc(b1-3)Gal(b1-4)GlcNAc(b1-2)Man(a1-3)]Man(b1-4)GlcNAc(b1-4)[Fuc(a1-6)]GlcNAc
# Summary of the method: as §1
# [18] = target: Gal(b1-4)GlcNAc(b1-3)GalNAc
# Summary of the method: as §1
# [19] = target: Gal(b1-4)GlcNAc(b1-6)[Gal(b1-3)]GalNAc
# Summary of the method: as §1
# [20] = target: Gal3S(b1-3)[Fuc(a1-4)]GlcNAc
# Summary of the method: as §1
# [21] = target: Gal3S(b1-4)Glc6S
# Summary of the method: as §1
# [22] = target: Gal3S(b1-4)GlcNAc
# Summary of the method: as §1
# [23] = target: Gal3S(b1-4)[Fuc(a1-3)]Glc6S
# Summary of the method: as §1
# [24] = target: Gal6S(b1-4)GlcNAc6S
# Summary of the method: as §1
# [25] = target: GalNAc(b1-3)Gal(a1-6)Gal(b1-4)Glc
# Summary of the method: as §1
# [26] = target: GalNAc4S6S(b1-4)GlcNAc
# Summary of the method: as §1
# [27] = target: Glc(b1-4)Glc
# Summary of the method: as §1
# [28] = target: GlcA(b1-3)Gal
# Summary of the method: as §1
# [29] = target: GlcA(b1-6)Gal
# Summary of the method: as §1
# [30] = target: GlcNAc(b1-2)Man(a1-3)[GlcNAc(b1-4)][GlcNAc(b1-2)Man(a1-6)]Man(b1-4)GlcNAc(b1-4)[Fuc(a1-6)]GlcNAc
# Summary of the method: as §1
# [31] = target: GlcNAc(b1-3)Gal(b1-4)GlcNAc(b1-3)Gal(b1-4)GlcNAc(b1-3)Gal(b1-4)GlcNAc(b1-2)Man(a1-3)[GlcNAc(b1-3)Gal(b1-4)GlcNAc(b1-3)Gal(b1-4)GlcNAc(b1-3)Gal(b1-4)GlcNAc(b1-2)Man(a1-6)]Man(b1-4)GlcNAc(b1-4)[Fuc(a1-6)]GlcNAc
# Summary of the method: as §1
# [32] = target: GlcNAc(b1-3)Gal(b1-4)GlcNAc(b1-3)[GlcNAc(b1-3)Gal(b1-4)GlcNAc(b1-3)]GalNAc
# Summary of the method: as §1
# [33] = target: GlcNAc(b1-6)GalNAc
# Summary of the method: as §1
# [34] = target: Man(a1-6)Man
# Summary of the method: as §1
# [35] = target: Neu5Ac(a2-3)Gal(b1-3)GalNAc(b1-3)Gal(a1-4)Gal(b1-4)Glc
# Summary of the method: as §1
# [36] = target: Neu5Ac(a2-3)Gal(b1-3)GalNAc(b1-4)[Neu5Ac(a2-8)Neu5Ac(a2-3)]Gal(b1-4)Glc
# Summary of the method: as §1
# [37] = target: Neu5Ac(a2-3)Gal(b1-4)[Fuc(a1-3)]GlcNAc(b1-3)Gal(b1-4)[Fuc(a1-3)]GlcNAc(b1-3)Gal(b1-4)[Fuc(a1-3)]GlcNAc
# Summary of the method: as §1
# [38] = target: Neu5Ac(a2-3)Gal(b1-4)[Fuc(a1-3)]GlcNAc(b1-3)GalNAc
# Summary of the method: as §1
# [39] = target: Neu5Ac(a2-3)Gal(b1-4)[Fuc(a1-3)]GlcNAc(b1-6)[Neu5Ac(a2-3)Gal(b1-3)]GalNAc
# Summary of the method: as §1
# [40] = target: Neu5Ac(a2-3)Gal6S(b1-4)[Fuc(a1-3)]GlcNAc
# Summary of the method: as §1
# [41] = target: Neu5Ac(a2-6)Gal(b1-4)Glc
# Summary of the method: as §1
# [42] = target: Neu5Ac(a2-6)Gal(b1-4)GlcNAc(b1-2)Man(a1-6)Man(b1-4)GlcNAc(b1-4)GlcNAc
# Summary of the method: as §1
# [43] = target: Neu5Ac(a2-6)Gal(b1-4)GlcNAc(b1-3)Gal(b1-3)GlcNAc
# Summary of the method: as §1
# [44] = target: Neu5Ac(a2-6)Gal(b1-4)GlcNAc(b1-3)Gal(b1-4)GlcNAc(b1-3)Gal(b1-4)GlcNAc(b1-2)Man(a1-3)[Neu5Ac(a2-6)Gal(b1-4)GlcNAc(b1-3)Gal(b1-4)GlcNAc(b1-3)Gal(b1-4)GlcNAc(b1-2)Man(a1-6)]GalNAc
# Summary of the method: as §1
# [45] = target: Neu5Ac(a2-6)Gal(b1-4)GlcNAc(b1-3)Gal(b1-4)[Fuc(a1-3)]GlcNAc(b1-3)Gal(b1-4)[Fuc(a1-3)]GlcNAc
# Summary of the method: as §1
# [46] = target: Neu5Ac(a2-6)Gal(b1-4)GlcNAc(b1-3)[Neu5Ac(a2-6)Gal(b1-4)GlcNAc(b1-6)]GalNAc
# Summary of the method: as §1
# [47] = target: Neu5Ac(a2-8)Neu5Ac(a2-8)Neu5Ac(a2-3)[Gal(b1-3)GalNAc(b1-4)]Gal(b1-4)Glc
# Summary of the method: as §1
# [48] = target: Neu5Ac(a2-8)Neu5Gc(a2-3)Gal(b1-4)GlcNAc
# Summary of the method: as §1
# [49] = target: Neu5Ac9Ac(a2-3)Gal(b1-4)GlcNAc
# Summary of the method: as §1
# [50] = target: Neu5Ac9Ac(a2-6)Gal(b1-4)GlcNAc
# Summary of the method: as §1
# [51] = target: Neu5Gc(a2-8)Neu5Gc(a2-3)Gal(b1-4)GlcNAc
# Summary of the method: as §1
binder,measurement,setting,value
"SspB C123 (Streptococcus gordonii), Q54186 (protein) MAHFHYSSLLAQPQINKEIKNEDGVDIDRTLVAKQSIGKFELKTEALTAGRPKTTSFVLVDPLPTGYKFDLDATKAASTGFDTTYDEASHTVTFKATDETLATYNADLTKPVETLHPTVVGRVLNDGATYTNNFTLTVNDAYGIKSNVVRVTTPGKPNDPDNPNNNYIKPTKVNKNKEGLNIDGKEVLAGSTNYYELTWDLDQYKGDKSSKEAIQNGFYYVDDYPEEALDVRPDLVKVADEKGNQVSGVSVQQYDSLEAAPKKVQDLLKKANITVKGAFQLFSADNPEEFYKQYVSTGTSLVITDPMTVKSEFGKTGGKYENKAYQIDFGNGYATEVVVNNVPKITPKKDVTVSLDPTSENLDGQTVQLYQTFNYRLIGGFIPQNHSEELEDYSFVDDYDQAGDQYTGNYKTFSSLNLTMKDGSVIKAGTDLTSQTTAETDATNGIVTVRFKEDFLQKISLDSPFQAETYLQMRRIAIGTFENTYVNTVNKVAYASAAALEHHHHHH",glycan array binding signal (z-score),[1],-1.8
same,glycan array binding signal (z-score),[2],-0.17
same,glycan array binding signal (z-score),[3],2.68
same,glycan array binding signal (z-score),[4],-0.78
same,glycan array binding signal (z-score),[5],3.99
same,glycan array binding signal (z-score),[6],-0.539
same,glycan array binding signal (z-score),[7],0.229
same,glycan array binding signal (z-score),[8],-0.099
same,glycan array binding signal (z-score),[9],-0.406
same,glycan array binding signal (z-score),[10],0.073
same,glycan array binding signal (z-score),[11],-0.133
same,glycan array binding signal (z-score),[12],0.516
same,glycan array binding signal (z-score),[13],-0.183
same,glycan array binding signal (z-score),[14],1.37
same,glycan array binding signal (z-score),[15],1.26
same,glycan array binding signal (z-score),[16],0.993
same,glycan array binding signal (z-score),[17],2.74
same,glycan array binding signal (z-score),[18],0.085
same,glycan array binding signal (z-score),[19],0.155
same,glycan array binding signal (z-score),[20],0.284
same,glycan array binding signal (z-score),[21],0.314
same,glycan array binding signal (z-score),[22],0.468
same,glycan array binding signal (z-score),[23],5.71
same,glycan array binding signal (z-score),[24],1.05
same,glycan array binding signal (z-score),[25],-0.455
same,glycan array binding signal (z-score),[26],-0.886
same,glycan array binding signal (z-score),[27],-0.604
same,glycan array binding signal (z-score),[28],-1.48
same,glycan array binding signal (z-score),[29],3.52
same,glycan array binding signal (z-score),[30],-0.492
same,glycan array binding signal (z-score),[31],0.372
same,glycan array binding signal (z-score),[32],0.786
same,glycan array binding signal (z-score),[33],-0.398
same,glycan array binding signal (z-score),[34],3.13
same,glycan array binding signal (z-score),[35],-0.945
same,glycan array binding signal (z-score),[36],-0.494
same,glycan array binding signal (z-score),[37],2.7
same,glycan array binding signal (z-score),[38],2.98
same,glycan array binding signal (z-score),[39],3.38
same,glycan array binding signal (z-score),[40],-0.28
same,glycan array binding signal (z-score),[41],-0.254
same,glycan array binding signal (z-score),[42],-0.261
same,glycan array binding signal (z-score),[43],-0.017
same,glycan array binding signal (z-score),[44],3.21
same,glycan array binding signal (z-score),[45],0.632
same,glycan array binding signal (z-score),[46],-0.829
same,glycan array binding signal (z-score),[47],5.25
same,glycan array binding signal (z-score),[48],-0.198
same,glycan array binding signal (z-score),[49],-0.938
same,glycan array binding signal (z-score),[50],0.758
same,glycan array binding signal (z-score),[51],-0.249
